Measured values as given in PMC4336329 (PLoS ONE, 2015).
The campaign covered roughly 310,000 compounds. About 14,000 (4.5%) showed an effect of 50% or more. The effect is printed as a negative number. Only a selection was taken, and strong results are over-represented in it overall.

molecular target: human ether-à-go-go-related gene (hERG) potassium channel (human, UniProt Q12809); assay: primary screen, population patch clamp on CHO cells stably expressing hERG; higher = less effect of the substance
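Note: peak tail current of the secondary pulse compared with the same well before compound.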

human ether-à-go-go-related gene (hERG) potassium channel, sequence (Q12809 whole entry, looked up): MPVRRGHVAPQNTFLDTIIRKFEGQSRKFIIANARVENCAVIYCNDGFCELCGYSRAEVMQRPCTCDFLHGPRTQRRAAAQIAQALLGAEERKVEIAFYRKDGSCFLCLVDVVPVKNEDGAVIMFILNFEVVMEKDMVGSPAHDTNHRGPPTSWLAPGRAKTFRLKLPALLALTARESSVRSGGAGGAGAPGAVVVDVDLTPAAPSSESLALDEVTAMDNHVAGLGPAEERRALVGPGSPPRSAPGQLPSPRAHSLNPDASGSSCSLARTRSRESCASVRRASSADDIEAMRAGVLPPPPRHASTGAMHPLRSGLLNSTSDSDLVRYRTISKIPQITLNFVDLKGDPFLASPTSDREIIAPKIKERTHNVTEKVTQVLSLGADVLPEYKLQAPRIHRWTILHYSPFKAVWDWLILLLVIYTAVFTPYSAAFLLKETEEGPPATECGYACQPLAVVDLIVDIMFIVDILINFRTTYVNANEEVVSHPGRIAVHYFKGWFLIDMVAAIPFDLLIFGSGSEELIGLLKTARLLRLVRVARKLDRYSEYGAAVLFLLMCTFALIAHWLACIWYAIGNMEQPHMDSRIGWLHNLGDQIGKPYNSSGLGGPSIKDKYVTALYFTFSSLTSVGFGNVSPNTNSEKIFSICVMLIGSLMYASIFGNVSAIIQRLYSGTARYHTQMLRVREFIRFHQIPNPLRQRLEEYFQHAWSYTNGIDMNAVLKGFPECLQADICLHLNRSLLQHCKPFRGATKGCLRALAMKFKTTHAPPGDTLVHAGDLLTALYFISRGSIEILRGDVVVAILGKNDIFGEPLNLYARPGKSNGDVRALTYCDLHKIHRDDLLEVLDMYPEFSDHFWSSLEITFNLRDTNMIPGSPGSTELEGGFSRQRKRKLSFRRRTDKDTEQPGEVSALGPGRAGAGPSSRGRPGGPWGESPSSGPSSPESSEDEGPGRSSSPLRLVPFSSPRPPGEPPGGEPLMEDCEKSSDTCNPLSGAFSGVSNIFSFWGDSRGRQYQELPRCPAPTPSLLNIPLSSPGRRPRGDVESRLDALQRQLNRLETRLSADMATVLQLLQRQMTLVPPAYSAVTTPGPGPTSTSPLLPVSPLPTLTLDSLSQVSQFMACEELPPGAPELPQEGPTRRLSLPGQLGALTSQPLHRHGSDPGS

| SMILES | hERG current change (%, negative = inhibition) at 10uM [%] |
| --- | --- |
| CCOc1ccccc1NC(=O)CCCCCN1C(=O)[C@@H]2Cc3ccccc3CN2C1=O | -42.6 |
| CCN1C(=O)c2ccccc2Sc2ccc(C(=O)NCCCN(CC(C)C)CC(C)C)cc21 | -64.3 |
| O=C(CN1CCN(C(=O)CNC(=O)c2ccc3c(c2)OCO3)CC1)Nc1ccccc1Cl | -49.3 |
| C=CCn1c(SCC(=O)N2CC(=O)Nc3ccccc32)nc2scc(-c3ccccc3)c2c1=O | -1.72 |
| Cc1cc(N2CCN(C(c3ccccc3)c3ccccc3)CC2)n2ncnc2n1 | -5.7 |
| O=C(O)c1cc(O)ccc1NC(=O)C1CCCO1 (centres unmarked) | -0.924 |
| COc1nnc(-c2ccc(N3CCOCC3)c(NC(C)=O)c2)c2ccccc12 | -1.4 |
| O=C(CCc1nnc2n(Cc3ccc(F)cc3)c(=O)c3ccccc3n12)NCCN1CCOCC1 | -20.3 |
| OC(CNCCC(c1ccccc1)c1ccccc1)COc1ccccc1 (centres unmarked) | -71.4 |
| OC(CNCc1ccccc1)COc1ccccc1 (centres unmarked) | -11.9 |
| COc1ccc(N2CCN(CCOc3ccc4c(C)cc(=O)oc4c3)CC2)cc1 | -26.1 |
| COc1ccccc1CN1CCc2c([nH]c3ccccc23)C1 | -23 |
| O=c1cc(O)c2c(=O)n(-c3ccccc3)c3c(c2o1)CCCCC3 | -0.822 |
| Cn1c(SCC(=O)N2CCOCC2)nnc1-c1ccncc1 | 16.3 |
| COc1ccc(OCCCCn2c(CO)nc3ccccc32)cc1 | -24.5 |
| COCCn1c(C)cc(C(=O)CN2C(=O)NC3(CCCCCC3)C2=O)c1C | -27.8 |
| COc1ccc2c(c1)C(c1ccc([N+](=O)[O-])cc1)=NNC(c1ccco1)=N2 | -60 |
| O=C(CN1CCOCC1)NNc1nc(-c2ccccc2)c2cc(Br)ccc2n1 | -38.7 |
| O=[N+]([O-])c1ccc(N2CCN(CCOc3nonc3-c3ccccc3)CC2)c(Cl)c1 | -4.17 |
| O=[N+]([O-])c1ccc(N2CCN(S(=O)(=O)c3ccccc3)CC2)c2cccnc12 | -76.8 |
| CNC(=O)NNC(=O)c1csc(Cc2c(Cl)sc3ccc(Cl)cc23)n1 | -52.1 |
| O=C(Nc1ccc(CN2CCCCC2)cc1)Nc1ccccc1Cl | -59 |
| NNC(=O)CN1C(c2ccc(Br)cc2)=Nc2ccc(Br)cc2C1c1ccccc1 (centres unmarked) | -30.8 |

| SMILES | hERG current change (%, negative = inhibition) at 10uM [%] |
| --- | --- |
| CC(C)(C)OC(=O)CNC(=O)c1nc[nH]c1C(=O)N1CC[NH2+]CC1.[Cl-] | 4.07 |
| Cc1ccc(NC(=O)CN2CCCN(S(=O)(=O)c3ccc(Br)s3)CC2)cc1 | -50.1 |
| CCN(Cc1ccccc1)C(=O)COc1ccccc1 | 9.21 |
| Cc1cc(C)n(-c2cc(N3CCN(C(=O)c4ccccc4C)CC3)ccc2[N+](=O)[O-])n1 | -52.7 |
| Cc1ccc(OC(=S)Nc2ccccc2)c(C)c1 | 6.7 |
| Cc1ccccc1C(=O)N1CC(=O)Nc2ccc(F)cc2C1c1ccc(F)cc1 (centres unmarked) | -16.1 |
| O=C(COC(=O)C1CCC(=O)N1)Nc1ccc(Br)cc1 (centres unmarked) | 12 |
| COc1cccc(CNC(=O)C2CCN(S(=O)(=O)c3ccccc3)CC2)c1 | -36 |
| Cn1c(N2CCC(C(N)=O)CC2)nc2c1c(=O)n(Cc1cccc(Br)c1)c(=O)n2C | -64.7 |
| Cc1nn(-c2ccc(N3CCCCC3)nn2)c(C)c1CCC(=O)Nc1cccc(F)c1 | -19 |
| Cc1onc(-c2ccccc2)c1C(=O)Nc1sc2c(c1C(N)=O)CCC2 | 6.44 |
| Cc1ccc(CNC(=O)c2ccccc2NC(=O)CN2CCN(C)CC2)cc1 | -59.2 |
| COCCNC(=O)/C(C#N)=C/c1cc(C)n(C2CCCCC2)c1C | -0.875 |
| COCC(=O)N1CCC(Oc2ccc(C(=O)N(C)CCCC3CCCC3)cc2)CC1 | -26.9 |
| CCCN(Cc1ccco1)S(=O)(=O)c1ccc(OC)c(OC)c1 | 0.00658 |
| c1ccc(OCCCCN2CCCCC2)cc1 | 1.35 |
| Clc1ccc(C(CCN2CCCC2)Cc2ccccc2)cc1 (centres unmarked) | -62.7 |
| C/C(Cl)=C\Cn1c(NCCc2ccccc2)nc2c1c(=O)n(C)c(=O)n2C | -9.3 |
| COCCNC(=O)C1CC2Cn3c(nc4cc(Cl)c(Cl)cc43)C2N1C (centres unmarked) | -26.5 |
| CCOc1ccccc1CN1CCN(C2CCC2)CC1CCO (centres unmarked) | 27.4 |
| NC(=O)CSc1nnc(-c2ccc(S(=O)(=O)N3CCCCC3)cc2)n1-c1ccccc1 | -14.2 |
| O=C(NC1CC2CCCC(C1)N2S(=O)(=O)c1ccccc1)c1ccccc1 (centres unmarked) | -44 |
| COc1ccc(-c2nc(CN3CCN(Cc4cccc(Cl)c4)CC3)c(C)o2)cc1 | -33.1 |

| SMILES | hERG current change (%, negative = inhibition) at 10uM [%] |
| --- | --- |
| COc1ccc(CN2CCN(CCc3ccccc3)C(CCO)C2)cc1Cn1cncn1 (centres unmarked) | -35.8 |
| CSc1ccccc1C(=O)NC(C)c1ccc(-n2ccnc2)cc1 (centres unmarked) | -39.7 |
| C/C(=N\NC(=O)CCc1ccccc1)c1ccc(Br)cc1 | 11 |
| Cn1c(=S)c2[nH]c(SCCN3CCCC3)nc2n(C)c1=O | 10.5 |
| COc1ccc(N2CCN(C(=O)CN3C(=O)C4CC=CCC4C3=O)CC2)cc1 (centres unmarked) | 12.3 |
| COCCNC(=O)CN(c1cccc(OC)c1)S(=O)(=O)c1ccc(C)cc1 | -12.2 |
| COc1ccccc1/C=C/CN1CCC(n2nccc2NC(=O)C2CC2)CC1 | -59.1 |
| Cc1ccc(-c2cn(S(=O)(=O)c3cccc([N+](=O)[O-])c3)nc2N)cc1 | 15.3 |
| O=C(NCc1ccccn1)c1cc(-c2ccncc2)nc2ccccc12 | -25.6 |
| CCOc1ccc(C(=O)NCC(=O)NCC(c2cccs2)N2CCOCC2)cc1 (centres unmarked) | 4.69 |
| CC(C)CN1CCN(CCCc2ccccc2)C(CCO)C1 (centres unmarked) | -35.5 |
| O=C(NCCCCCc1nc2ccccc2[nH]1)c1ccccc1Cl | -6.43 |
| COc1ccc(S(=O)(=O)CCC(=O)N(C)c2ccc(OC)cc2OC)cc1 | -12.8 |
| C/C(=N\Nc1nc(N2CCOCC2)nc(N2CCOCC2)n1)c1cccc([N+](=O)[O-])c1 | -4.76 |
| CCOc1ccccc1C(C(=O)NCCOC)N(CCOC)C(=O)Cn1nnc2ccccc21 (centres unmarked) | 18.5 |
| Cc1ccccc1NC(=O)CN1C(=O)NC(C)(CCc2ccccc2)C1=O (centres unmarked) | 22.2 |
| CCOc1ccc(-c2cc(C)[n+](CCc3ccc(OC)c(OC)c3)c(-c3ccc(OCC)cc3)c2)cc1.[O-][Cl+3]([O-])([O-])[O-] | -83.1 |
| COc1ccccc1CN1Cc2cccc3c2[C@@H](CC1=O)[C@H](O)[C@H](O)C3 | 4.43 |
| COc1cc(NC2c3ccccc3C(=O)N2Cc2ccc3c(c2)OCO3)cc(OC)c1 (centres unmarked) | -22.4 |
| NC(=O)c1ccc(NCC2CCCO2)c([N+](=O)[O-])c1 (centres unmarked) | 12.7 |
| COc1ccc2c(c1OC)CN(C)CCc1cc3c(cc1C(O)C2)OCO3 (centres unmarked) | -27.1 |
| CSCCC(NC(=O)c1ccco1)C(=O)N(C)CC(=O)Nc1c(Cl)cccc1Cl (centres unmarked) | 11.8 |
| CCn1c(SCc2ccc(C)cc2)nnc1C1CCN(S(=O)(=O)c2ccc(OC)cc2)CC1 | -64.5 |

| SMILES | hERG current change (%, negative = inhibition) at 10uM [%] |
| --- | --- |
| COc1ccc(/C=C(/NC(=O)c2ccccc2)C(=O)N/N=C/c2ccncc2)cc1 | 9.78 |
| CC(=O)c1c(C(C)=O)c(C)n(Cc2ccc3c(c2)OCO3)c1C | -9.41 |
| CCc1ccc(-c2nc3ccc(Br)cc3c(C(=O)O)c2C)s1 | 19.1 |
| CCCCNC(=O)c1cn(CC)c2cc(N3CCN(C(=O)c4ccco4)CC3)c(F)cc2c1=O | -33.8 |
| CN(CC(=O)N1CCN(c2ccccn2)CC1)S(=O)(=O)c1ccccc1 | -12.8 |
| O=C(CS(=O)(=O)c1cn(CC(=O)N2CCOCC2)c2ccccc12)Nc1ccccc1 | 8.09 |
| CC1(C)C(=O)NCCN1C(=O)CC1C(=O)NCCN1CC(c1ccccc1)c1ccccc1 (centres unmarked) | 12 |
| O=C(Cc1ccc(Cl)cc1)Nc1ccc(C(=O)N2CCCCC2)cc1 | 14.5 |
| COc1cc(CNCc2ccccn2)ccc1OCc1c(Cl)cccc1Cl.Cl | -51.5 |
| C/C=C(\C)CN1CCC(Oc2cc(C(=O)NC3CC3)ccc2OC)CC1 | -64.5 |
| CN(C)CCCN=Cc1c(O)n(CCc2ccc(F)cc2)c(=O)[nH]c1=O | 15.2 |
| CCOc1ccc(OCc2cccc(C(=O)O)c2)cc1 | 8.48 |
| O=C(CCN1CCCC1=O)NC1CCCc2c1cnn2-c1ccc(F)cc1F (centres unmarked) | -2.54 |
| CCCOc1ccc(C2=CSC3=NCCN23)cc1Cl | -67.8 |
| CCN(CC)CCNC(=S)Nc1ccc(Cl)cc1 | -21.7 |
| COc1ccc(-n2nc(C(=O)NCC3CCCO3)c3ccccc3c2=O)cc1 (centres unmarked) | 31.7 |
| Cc1ccc(C(=O)c2cc(C)sc2NC(=O)CN2CCN(C(=O)c3ccco3)CC2)cc1 | -11.7 |
| COc1ccc(S(=O)(=O)Oc2ccc(C(=S)N3CCOCC3)cc2OC)cc1 | -0.365 |
| COC(=O)c1sccc1NC(=O)c1ccccc1F | 15.3 |
| Cc1nonc1OCCNCCNc1ccc([N+](=O)[O-])c2cccnc12 | -52.2 |
| Cc1sc2nc(CN3CCCC3)nc(N3CCN(C(=O)c4ccco4)CC3)c2c1C | -68.6 |
| COc1ccc(N(C)S(=O)(=O)c2cccc(C(=O)NC3CCCCC3C)c2)cc1 (centres unmarked) | -6.33 |
| COc1ccc(CN2CCN(C3CCOCC3)CC2CCO)c(C)c1C (centres unmarked) | -12.4 |
